Results as given in PubChem BioAssay (NCATS).
Records with an inconclusive call do not appear. Calls of active or inactive are those of the source. Unless noted, calls come from the whole dose curve.

What was measured:
[1] = AP1 Signaling Pathway (AID 357; active = well fitted curve in either direction with a large enough effect, not every such curve was filed as active;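 note: ME-180 reporter cells stimulated with EGF at its EC50 level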); details: ME-180 (cervical carcinoma) AP-1-bla reporter, EGF-induced, beta-lactamase ratio, 5 h; series mostly up to 17.2 µM
Procedure, shortened: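 Beta-lactamase reporter under AP-1 response element, ME-180 background. Stimulus: EC50 EGF. Compound exposure 5 h, 37 °C. Detection: CCF4, 2.5 h RT, 460/530 nm. Values: AC50 from titration.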

[2] = target: Cytochrome P450 1A2 (Homo sapiens) (UniProt P05177); assay: p450-cyp1a2 (AID 410); details: recombinant CYP1A2, luciferin-ME demethylation, luminescence; series mostly up to 25.6 µM; note: potency is the fitted concentration of half-maximal effect
Procedure, shortened: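 O-Demethylation of luciferin 6' methyl ether by human CYP1A2 is monitored as luciferase luminescence. Substrate sits at Km (100uM); enzyme is 20nM. Values are scaled to 57 uM furafylline as maximal inhibition.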

[3] = NFAT Signaling Pathway (AID 444; active = well fitted curve in either direction with a large enough effect, not every such curve was filed as active;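 note: carbachol stimulus at about its EC50 of 1 µM final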); details: Jurkat NFAT-bla M1, carbachol, beta-lactamase ratio, 5 h; series mostly up to 17.2 µM
Procedure, shortened: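 Jurkat cells carrying an NFAT-driven β-lactamase reporter and co-transfected muscarinic M1 receptor were treated with compound plus carbachol (1 uM final, an EC50 level) for 5 h at 37 °C. CCF4 loading followed for 1 h at RT; 460/530 nm ratio gave %activity.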

[4] = Cell Viability - BJ (AID 421); details: BJ fibroblast viability, qHTS;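 note: potency is the fitted concentration of half-maximal effect; cells exposed to compound for 40 hours at 37 °C before readout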
Procedure, shortened: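 Normal human BJ foreskin fibroblasts, 1500/well in complete medium, treated 40 hr at 37 °C. Cellular ATP by CellTiter-Glo luminescence; normalized to DMSO and 100 uM tamoxifen, AC50 from Hill fit.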

[5] = Cell Viability - Jurkat (AID 426;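 active = dose-dependent loss of cell ATP signal giving a full or clear fitted curve, ranked by lower potency value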; note: potency is the fitted concentration of half-maximal effect); details: qHTS
Procedure, shortened: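 Cells of the human T-cell leukemia line Jurkat (E6-1) are seeded at 5000 per well, treated with compound across a concentration range for 40 hours at 37 °C, then lysed with CellTiter-Glo; luminescence reports ATP.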

[6] = Cell Viability - Hek293 (AID 427;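 active = compounds whose dose-response curve shows a full or clear partial loss of cell viability, called from curve shape rather than a numeric limit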;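 note: potency is the fitted concentration of half-maximal effect; cells exposed to compound for 40 hours at 37 °C before reading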); details: qHTS
Procedure, shortened: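 HEK293 cells in complete medium were exposed to compound for 40 hr at 37 °C, then cellular ATP was read by CellTiter-Glo luminescence. Data were normalized to DMSO (basal) and 100 uM tamoxifen (100% inhibition), and AC50 came from Hill fits.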

[7] = Cell Viability - HepG2 (AID 433); details: qHTS;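 note: potency is the fitted concentration of half-maximal effect; potency for ATP loss meaning cytotoxicity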
Procedure, shortened: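 HepG2 cells, 1500 per well, treated 40 hr at 37 °C in complete medium; viability from intracellular ATP by CellTiter-Glo luminescence. Normalized to DMSO and 100 uM tamoxifen; AC50 from Hill fit of qHTS concentration-response.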

[8] = Cell Viability - MRC5 (AID 434); details: MRC5 lung fibroblast viability, qHTS;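 note: potency is the fitted concentration of half-maximal effect; potency reflects cytotoxicity seen as loss of intracellular ATP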
Procedure, shortened: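 Decrease in intracellular ATP, quantified by luciferase light output, reflects compound toxicity toward MRC5 cells exposed for 40 hr in complete culture medium. Concentration-response curves, scaled between DMSO and 100 uM tamoxifen, gave AC50 values.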

[9] = Cell Viability - SK-N-SH (AID 435); details: SK-N-SH neuroblastoma cell viability qHTS;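 note: potency is the fitted concentration of half-maximal effect; compound exposure lasted 40 h at 37 °C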
Procedure, shortened: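 SK-N-SH neuroblastoma cells (1500/well) treated 40 h at 37 °C in complete medium; viability read as cellular ATP by CellTiter-Glo luminescence. Normalized to DMSO and 100 uM tamoxifen; AC50 from Hill fits of qHTS concentration-response.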

[10] = target: Lysosomal acid glucosylceramidase (Homo sapiens) (UniProt P04062); assay: Glucocerebrosidase-p2 (AID 348; in the data active = potency below about 10 µM; note: potency is the fitted concentration of half-maximal effect); details: purified GBA, blue fluorogenic substrate, 40 min
Procedure, shortened: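 Normal human glucocerebrosidase (0.2 nM) with blue fluorogenic substrate (80 uM final) in citrate/phosphate pH 5.9 with 10mM sodium taurocholate, 0.01% tween-20; 40 min RT, NaOH/glycine stop; fluorescence Ex 365/Em 440; AC50 from a titration from 0.6 nM upwards.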

Measured: Potency

Chain of Cytochrome P450 1A2 (Homo sapiens) (P05177 whole entry, looked up): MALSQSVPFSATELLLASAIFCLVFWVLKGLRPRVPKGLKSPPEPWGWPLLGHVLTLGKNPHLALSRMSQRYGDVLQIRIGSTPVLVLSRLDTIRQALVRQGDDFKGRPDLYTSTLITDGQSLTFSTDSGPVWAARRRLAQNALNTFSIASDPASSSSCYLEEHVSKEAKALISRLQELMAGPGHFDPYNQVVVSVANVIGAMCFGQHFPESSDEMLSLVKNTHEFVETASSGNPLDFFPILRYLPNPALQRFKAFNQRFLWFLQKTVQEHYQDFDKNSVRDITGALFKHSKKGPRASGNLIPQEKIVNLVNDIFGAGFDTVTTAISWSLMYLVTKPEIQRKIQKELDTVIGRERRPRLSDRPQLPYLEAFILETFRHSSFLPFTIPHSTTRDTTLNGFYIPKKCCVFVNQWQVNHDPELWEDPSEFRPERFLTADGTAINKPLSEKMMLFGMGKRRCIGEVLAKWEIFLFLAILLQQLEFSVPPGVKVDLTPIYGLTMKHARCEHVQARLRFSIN
Chain of Lysosomal acid glucosylceramidase (Homo sapiens) (P04062 whole entry, looked up): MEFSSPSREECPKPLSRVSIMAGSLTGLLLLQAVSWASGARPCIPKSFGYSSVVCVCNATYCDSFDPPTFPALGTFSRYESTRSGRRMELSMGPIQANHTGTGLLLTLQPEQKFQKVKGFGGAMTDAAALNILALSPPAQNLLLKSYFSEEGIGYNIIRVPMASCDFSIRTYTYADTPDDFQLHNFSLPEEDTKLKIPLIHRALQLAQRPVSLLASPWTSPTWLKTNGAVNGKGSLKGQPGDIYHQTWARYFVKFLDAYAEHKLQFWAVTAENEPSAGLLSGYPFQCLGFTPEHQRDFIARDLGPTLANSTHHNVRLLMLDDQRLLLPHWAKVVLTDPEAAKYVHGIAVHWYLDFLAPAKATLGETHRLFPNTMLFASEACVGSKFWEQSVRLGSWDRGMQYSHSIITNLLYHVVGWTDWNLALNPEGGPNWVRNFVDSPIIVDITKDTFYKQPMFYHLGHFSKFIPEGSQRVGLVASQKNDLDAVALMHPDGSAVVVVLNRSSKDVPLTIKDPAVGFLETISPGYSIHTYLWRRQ

COc1ccc2c(OC)c3ccoc3nc2c1OC
active: [2] 0.0794 µM
inactive: [1] | [3]

CC(=O)O[C@@H]1CC(C)=C2[C@H]1[C@H](C)CC[C@H]2/C=C(\C)C(=O)O
inactive: [4] > 92 µM | [5] > 92 µM | [6] > 92 µM | [7] > 92 µM | [8] > 92 µM | [9] > 92 µM

Nc1ccccc1N
inactive: [4] > 92 µM | [6] > 92 µM | [7] > 92 µM | [8] > 92 µM | [9] > 92 µM

Cc1ccccc1CN1C2=NCCN2C(=O)C2=C1CCN(Cc1ccccc1)C2
inactive: [10] > 11.4 µM | [1] | [2] | [3]

Cc1ccc(N)cc1O
inactive: [4] > 92 µM | [5] > 92 µM | [6] > 92 µM | [7] > 92 µM | [8] > 92 µM | [9] > 92 µM

O=C1NC(=O)C(c2cn(-c3ccccc3)nc2-c2ccc(F)cc2)N1 (configuration not stated)
inactive: [1] | [3]

COc1ccc(C[C@H](N)C(=O)N[C@@H]2[C@H](O)[C@H](n3cnc4c(N(C)C)ncnc43)O[C@@H]2CO)cc1
inactive: [2]
